The campaign covered roughly 220,000 compounds. About 8,200 (3.7%) were called active.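 How the source made its calls: active means compounds that reduced the stress-induced luciferase reporter signal by more than about 70% of percent inhibition (limit read from the data); inactive means the rest.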 The entries come from a sample that favours actives as a whole.
Test: blockers of ER-stress CHOP reporter expression – cell-based, unfolded protein response, luciferase reporter, primary screen (AID 2732);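 further: 0% = tunicamycin plus vehicle and 100% = wells without tunicamycin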
Details: CHO-K1 CHOP-promoter luciferase, tunicamycin-induced, 15-18 h; at 10 µM; active compounds read high
In the case of `Cn1nccc1NS(=O)(=O)c1ccc(F)cc1`, the inhibition is reported as -5.82% (inactive). In the case of `O=C(Nc1ccc(F)cc1)c1cc2c(s1)CCCC2`, the inhibition is reported as 10.4% (inactive). In the case of `CCC(C)(C)c1ccc(OCC(=O)N(C)C)c(C(C)(C)CC)c1`, the inhibition is reported as 85.7% (active). For `CC(=O)N1CCC(N(C(=O)Nc2ccc(Cl)cc2)C(C)C)CC1`, the inhibition was 15.3% (inactive). With `O=c1c2ccccc2c(-c2ccc(Br)cc2)nn1Cc1ccccc1` the inhibition was 36.9% (inactive). With `O=C(COC(=O)c1n[nH]c2ccccc12)NCc1ccccc1` the inhibition was 38.6% (inactive). For `CN(c1ccccc1)S(=O)(=O)c1ccc(Cl)c(C(=O)OCC(N)=O)c1`, the inhibition was 7.63% (inactive). In the case of `CS(=O)(=O)n1nc(-c2ccco2)nc1N`, the inhibition is reported as 42.4% (inactive). In the case of `O=C(/C=C/c1ccc(F)cc1)Nc1cccc(S(=O)(=O)Nc2cccc(C(F)(F)F)c2)c1`, the inhibition is reported as 103% (active). In the case of `Cc1cccc(S(=O)(=O)CC(=O)Nc2nc(-c3ccccc3)cs2)c1`, the inhibition is reported as -8.42% (inactive). For `CC12CCC(C(=O)N3CCN(c4ncccn4)CC3)(c3nc4ccccc4nc31)C2(C)C` (configuration not stated), the inhibition was 81.3% (active). With `CCC(C)(C)c1ccc(Oc2ccc(NC(=O)COC(=O)C3=COCCO3)cc2)cc1` the inhibition was 80.4% (active). For `COc1ccc(CCn2c(NN=C3CCCC3)nc3c2c(=O)[nH]c(=O)n3C)cc1`, the inhibition was -6.27% (inactive). With `O=C(C(Cl)Cl)N1CCN(c2ccccn2)CC1` the inhibition was 23.1% (inactive). In the case of `CCCCSc1nnc2c(n1)OC=Nc1ccccc1-2`, the inhibition is reported as -26.6% (inactive). With `CN(C)/C=C(/C(=O)c1ccc(Cl)c(Cl)c1)c1nnnn1-c1ccccc1` the inhibition was -4.76% (inactive). With `CC(=O)N1CC[n+]2c(-c3ccc([N+](=O)[O-])cc3)csc21` the inhibition was -3.95% (inactive). For `Cc1ccc(Nc2nc(CSc3nnnn3-c3ccccc3)cc(=O)[nH]2)cc1`, the inhibition was 81.8% (active). For `CCOC(=O)N1CCN(C(=O)C2CCN(Cc3ccc(OC)cc3OC)CC2)CC1`, the inhibition was 18.3% (inactive). In the case of `Cc1ccc(NNC(=O)c2cccs2)cc1Cl`, the inhibition is reported as -7.82% (inactive). In the case of `CCOc1c(Cl)cc(/C=N/O)cc1OC`, the inhibition is reported as 10.4% (inactive). For `CC(=O)N1CCN(C(=O)Nc2cccc(C(F)(F)F)c2)CC1`, the inhibition was 26.5% (inactive). For `Nc1ccccc1SC(C[N+](=O)[O-])c1ccccc1` (configuration not stated), the inhibition was 46.3% (inactive). With `O=C(NNC(=O)c1cnccc1C(F)(F)F)c1ccc(Cl)cc1` the inhibition was -0.67% (inactive). With `CCN(CC)S(=O)(=O)c1cc([N+](=O)[O-])ccc1N=Nc1c(O)n(C)c2ccccc12` the inhibition was 39.2% (inactive). In the case of `COc1cc(NC(=O)Nc2ccc(C)cc2)cc([N+](=O)[O-])c1`, the inhibition is reported as 71.2% (active). For `O=C(c1ccc(CSc2ccccc2)cc1)N1CCCCCC1`, the inhibition was 23.8% (inactive). With `Cc1cccc(Cn2c(SCCO)nc3c2c(=O)n(C)c(=O)n3C)c1` the inhibition was 16.8% (inactive). With `Cc1ccc(NC(=S)NC(=O)/C=C/c2ccc(Cl)cc2)cc1` the inhibition was 17.9% (inactive). With `Cn1c(=NC(=O)c2ccc3c(c2)OCCO3)sc2cc(S(C)(=O)=O)ccc21` the inhibition was 91.9% (active). For `Cn1nc(C(C)(C)C)c([N+](=O)[O-])c1C(N)=O`, the inhibition was 1.68% (inactive). With `CCCCOC(=O)c1[nH]c(C)c(C(=O)OC)c1C` the inhibition was -2.34% (inactive). With `Cc1nc(=O)c(-c2ccccc2)c(C)n1-c1ccc(Br)cc1` the inhibition was 3.14% (inactive). In the case of `Cc1cc(=O)oc2cc(OCCC[n+]3ccccc3)ccc12`, the inhibition is reported as 3.91% (inactive). With `Cc1ccc(S(=O)(=O)N(C)C)cc1NC(=O)COC(=O)c1c(C)noc1C` the inhibition was 22.9% (inactive). In the case of `COC(=O)c1cc(C(=O)OCC(=O)Nc2cc(C)on2)cc([N+](=O)[O-])c1`, the inhibition is reported as 4.62% (inactive). With `C=CCC(Nc1ccccc1)c1cccc(OC)c1OC` (configuration not stated) the inhibition was 29.3% (inactive). For `O=C(Nc1ccc(S(=O)(=O)Nc2nccs2)cc1)c1cc(-c2ccncc2)nc2ccccc12`, the inhibition was 7.48% (inactive). For `Cc1nc(/N=C(\N)NC(=O)NC2CCCCC2)nc2ccccc12`, the inhibition was 33.5% (inactive). For `COc1ccc(Cl)cc1S(=O)(=O)N1CCC(O)(c2ccc(Cl)cc2)CC1`, the inhibition was 19.7% (inactive). For `COc1ccc(-c2csc(Nc3ccc(O)cc3)n2)cc1`, the inhibition was 18.9% (inactive). In the case of `CCCCCOc1ccc(/C=C/C(=O)NCCc2nc3ccccc3[nH]2)cc1OC`, the inhibition is reported as 70.7% (active). For `NS(=O)(=O)c1ccc(NC(=O)COC(=O)c2cc3ccccc3oc2=O)cc1`, the inhibition was 5.84% (inactive). For `CCC(C)NC(=O)C1c2ccccc2Oc2ccccc21` (configuration not stated), the inhibition was -5.78% (inactive). For `COc1ccc(CCNC(=O)C(=O)Nc2ccc3nc4n(c(=O)c3c2)CCCCC4)cc1OC`, the inhibition was 8.36% (inactive). For `COc1ccc(NC(=O)CCN2C(=O)/C(=C/c3ccc4c(c3)OCO4)SC2=S)cc1`, the inhibition was -8.39% (inactive). In the case of `Oc1c(Br)cc(/C=N/NC(=S)NCC2CCCO2)cc1Br` (configuration not stated), the inhibition is reported as 22.4% (inactive). In the case of `COc1ccc(Cl)cc1CSc1ncn[nH]1`, the inhibition is reported as -7.32% (inactive). For `CC1CCN(CCC(=O)Nc2ccccc2)CC1`, the inhibition was -9.3% (inactive). For `CCN1CCN(Cc2nc3c(c(=O)n(C)c(=O)n3C)n2CC(=O)c2ccccc2)CC1`, the inhibition was 6.1% (inactive). With `Nc1ccc(C(=O)OCC(=O)NC2CCS(=O)(=O)C2)cc1[N+](=O)[O-]` (configuration not stated) the inhibition was 3.77% (inactive). In the case of `COc1ccc(N2CCC(CNC(=S)Nc3c(C)cccc3C)C2)cc1` (configuration not stated), the inhibition is reported as 18.6% (inactive). In the case of `COc1ccc(CCNC2=CC(=O)CC(C)(C)C2)cc1`, the inhibition is reported as 6.34% (inactive). In the case of `COc1ccc(CC(=O)Nc2ccc(-c3nnc(-c4ccc(C)cc4)o3)cc2)cc1`, the inhibition is reported as 83.6% (active). For `Cc1ccc2cc(/C=N/NC(=O)[C@@H]3CCCN3)c(Cl)nc2c1`, the inhibition was 13.2% (inactive). In the case of `CCCCn1c(=S)[nH]c2ccccc2c1=O`, the inhibition is reported as -18.6% (inactive). With `COC(=O)C1=CN(C)C=C(C(=O)OC)C1c1ccc(Cl)cc1Cl` the inhibition was 78.2% (active). In the case of `COCCOC(=O)C1=C(C)N=c2s/c(=C\c3cccs3)c(=O)n2C1c1cccs1` (configuration not stated), the inhibition is reported as 4.98% (inactive). For `C=C(C)C(=O)O[C@H]1C/C(C)=C\C(=O)/C=C(\C)[C@H](O)[C@@H]2OC(=O)C(=C)[C@@H]21`, the inhibition was 107% (active). With `Cc1ccc(C2(c3ccc(C)cc3)NC(=O)N(Cc3c(C)noc3C)C2=O)cc1` the inhibition was 92.8% (active). For `COC(=O)c1cc(C(=O)CSc2nc(C)cc(C)n2)ccc1O`, the inhibition was 5.39% (inactive). For `CCn1c(SCC(=O)Nc2cccc(F)c2)nnc1-c1cc2cc(Br)ccc2o1`, the inhibition was 72.8% (active). In the case of `C/C(=N/NC(=O)CC(=O)N/N=C(\C)c1ccc([N+](=O)[O-])cc1)c1ccc([N+](=O)[O-])cc1`, the inhibition is reported as -0.51% (inactive). For `CCOC(=O)c1ccc(NC(=O)Cn2cnc3cc(C)c(C)cc32)cc1`, the inhibition was 55.6% (inactive). In the case of `O=C(O)c1ccc(/C=N/Nc2nc(N3CCCCC3)nc(N3CCCCC3)n2)cc1`, the inhibition is reported as 5.9% (inactive). In the case of `CN(C)c1ccc(/C=N/N(Cc2ccccc2)c2ccccc2)cc1`, the inhibition is reported as 1.37% (inactive). For `O=C(Nc1nnc(SCc2ccc(Cl)cc2Cl)s1)C1COc2ccccc2O1` (configuration not stated), the inhibition was 71.3% (active). In the case of `CC(=O)c1nnn(-c2ccc(Cl)cc2C#N)c1C`, the inhibition is reported as 13.8% (inactive). With `CCn1c2ccccc2c2cc(NC(=O)CNC)ccc21` the inhibition was 5.95% (inactive). In the case of `CCOC(=O)CSc1nccc(N(C)C)c1C#N`, the inhibition is reported as 74% (active). With `O=C(NC1CC1)c1cccc(Br)c1` the inhibition was 20.9% (inactive). In the case of `COc1ccc(CCNC(=O)CSc2nc(C)nc3c2oc2ccccc23)cc1OC`, the inhibition is reported as 5.77% (inactive). In the case of `CCOC(=O)c1c(NC(=O)CSc2nnc(CNc3ccc(C)cc3C)o2)sc(C)c1C`, the inhibition is reported as 80.7% (active). In the case of `O=C(Cc1cccc2ccccc12)NNC(=O)Nc1ccc(Cl)cc1`, the inhibition is reported as 13.2% (inactive). With `O=C(NCc1csc(-c2cccs2)n1)C1CC1` the inhibition was 21.8% (inactive). For `CC(NCc1ccccc1OC1CCCC1)c1ccccc1` (configuration not stated), the inhibition was 11.4% (inactive). With `O=C(/C(=C/c1cccc(Cl)c1)c1nc2ccccc2[nH]1)c1ccccc1` the inhibition was 92.6% (active). With `Cc1ccc(Nc2c3c(nc4ccccc24)CCC3)cc1` the inhibition was 17.5% (inactive). With `COC(=O)c1cc(C)sc1NC(=O)CC1Nc2ccccc2NC1=O` (configuration not stated) the inhibition was 51.1% (inactive). For `COc1ccccc1C1CCN(C(=S)Nc2ccc(Br)cc2)CC1`, the inhibition was 26.5% (inactive). With `Cc1c(NC(=O)C(=O)N/N=C/c2cccs2)c(=O)n(-c2ccccc2)n1C` the inhibition was 9.69% (inactive). In the case of `CC(C)C(c1nnnn1CCc1ccccc1)N1CCN(C(=O)c2ccco2)CC1` (configuration not stated), the inhibition is reported as -7.76% (inactive). In the case of `Fc1ccccc1C(c1nnnn1Cc1ccc2c(c1)OCO2)N1CCN(Cc2ccccc2)CC1` (configuration not stated), the inhibition is reported as 97.9% (active). In the case of `CCOc1ccc(N=Cc2c(O)n(-c3cccc(C)n3)c(=O)c3ccccc23)cc1`, the inhibition is reported as -5.5% (inactive). For `Cc1cc2ccccc2n1CCC(=O)O`, the inhibition was 6.98% (inactive). With `CC(C)(C)n1nnnc1C(c1ccc(F)cc1)N1CCN(Cc2ccc3c(c2)OCO3)CC1` (configuration not stated) the inhibition was 16.3% (inactive). In the case of `CNC(=S)NNC(=O)c1oc2nc(-c3ccccc3)cc(-c3ccco3)c2c1N`, the inhibition is reported as -27.7% (inactive). With `Cc1nc(-c2nnc(SCC(=O)Nc3cc(C(F)(F)F)cc(C(F)(F)F)c3)n2C)cs1` the inhibition was 61.4% (inactive). With `COc1cc(C2CC(=O)c3cnc(NC(C)=O)nc3C2)cc(OC)c1OC` (configuration not stated) the inhibition was 30.2% (inactive). For `Cc1cc(C)c2cc(CN(Cc3cccs3)Cc3nnnn3CC3CCCO3)c(=O)[nH]c2c1` (configuration not stated), the inhibition was 76% (active). With `O=C(Cn1nnc(N2CCCCC2)n1)c1ccc(Cl)c(Cl)c1` the inhibition was 6.73% (inactive). With `Cc1ccc(C(=O)Nc2nc(N)n(-c3ccccc3)n2)cc1` the inhibition was 12.8% (inactive).

Reference: PubChem BioAssay AID2732 (Emory University Molecular Libraries Screening Center, 2010)
